# Test results from PubChem BioAssay.
# The source made the active and inactive calls. Cut-off read from the data, not from the text of the source, unless noted: active = inhibition above about 80%; inactive = the rest.
# Assays:
# [1] = compounds altering viability of human ES cells (AID 493140; call rule not given here;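 note: cells exposed to compounds for four days before counting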); conditions: human embryonic stem cell survival screen; stronger effect = higher value
# [2] = P. berghei load reduction in hepatocytes – cell-based, HepG2, luciferase luminescence, HepG2 viability, primary screen (AID 624349; in the data active = parasite load remaining mostly below about 12%, no sharp cut-off; inactive = mostly above about 10%;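 note: 100% = mean of DMSO negative control wells on the same plate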); conditions: P. berghei liver stage in HepG2, luciferase luminescence, concentration not given here; parasite load remaining: stronger effect = lower value; viability: measured here: HepG2 viability without parasites
# [3] = target: Mitogen-activated protein kinase 7 (Homo sapiens) (UniProt Q13164); test: Gal4-ERK5 driven luciferase induction – cell-based, HTS, primary screen (AID 1508626;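 active = luciferase signal above three times the same-plate solvent-only control wells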;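 note: luciferase driven by Gal4-ERK5 fusion binding five Gal4 sites before minimal TATA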); conditions: HeLa Gal4-ERK5 transactivation, 18 h, at 5 µM, stronger effect = higher value
# Sequence of Mitogen-activated protein kinase 7 (Homo sapiens) (Q13164 whole entry, looked up, the tested form may be a part): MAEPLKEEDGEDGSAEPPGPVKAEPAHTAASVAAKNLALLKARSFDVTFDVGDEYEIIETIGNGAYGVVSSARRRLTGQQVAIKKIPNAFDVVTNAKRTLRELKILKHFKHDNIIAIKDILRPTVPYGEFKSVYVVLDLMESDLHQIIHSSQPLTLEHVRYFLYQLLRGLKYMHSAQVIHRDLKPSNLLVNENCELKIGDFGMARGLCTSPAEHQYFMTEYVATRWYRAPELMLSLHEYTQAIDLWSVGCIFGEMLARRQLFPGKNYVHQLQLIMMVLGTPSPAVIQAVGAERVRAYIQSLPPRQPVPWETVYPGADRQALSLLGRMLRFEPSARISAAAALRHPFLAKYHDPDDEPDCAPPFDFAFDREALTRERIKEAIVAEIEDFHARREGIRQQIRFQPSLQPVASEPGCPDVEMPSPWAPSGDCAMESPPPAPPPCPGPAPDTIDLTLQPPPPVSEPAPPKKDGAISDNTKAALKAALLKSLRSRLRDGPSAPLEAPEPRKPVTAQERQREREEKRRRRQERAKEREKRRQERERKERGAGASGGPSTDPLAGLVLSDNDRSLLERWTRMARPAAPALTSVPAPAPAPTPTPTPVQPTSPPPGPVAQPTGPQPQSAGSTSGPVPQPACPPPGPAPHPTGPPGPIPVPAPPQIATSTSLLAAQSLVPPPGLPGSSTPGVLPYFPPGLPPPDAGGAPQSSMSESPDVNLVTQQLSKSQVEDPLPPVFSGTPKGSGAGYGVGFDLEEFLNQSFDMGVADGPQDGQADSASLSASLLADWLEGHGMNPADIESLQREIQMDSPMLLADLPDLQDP
# [4] = blockers of cellular phospholipid synthesis – cell-based, LOPAC library, screen 4, primary screen (AID 1347384; call rule not given here); conditions: animal cells, phospholipid biosynthesis inhibition screen; at 10 µM
# [5] = galactose survival enhancers in mitochondrial complex I cybrids – cell-based, galactose medium, ATP luminescence, primary screen (AID 1645843;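 active = z-score of at least 1.8 in each of two replicates, scored against plate mean and spread of sample wells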;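 note: positive z means more ATP and so rescue of galactose-driven cybrid death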); conditions: complex I mutant cybrid cells, 72 h, stronger effect = higher value
# [6] = growth inhibition, single agents and combos, LFS_MB_1R, cell-based, cisplatin or BGB combos, synergistic combos for chromothripsis tumors (AID 1671452); conditions: LFS_MB_1R medulloblastoma cells, stronger effect = higher value;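 note: cells exposed for 96 hours before readout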
# [7] = growth inhibition, single agents and combos, CRL2098, cell-based, BGB or cisplatin IC20 combos, synergistic combos for chromothripsis tumors (AID 1671454); conditions: CRL2098 osteosarcoma cells, drug combinations, stronger effect = higher value;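 note: cells exposed for 96 h before readout; 0% = vehicle DMSO and 100% = killing by high DMSO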
# [8] = growth inhibition, single agents and combos, HD-MB03, cell-based, BGB or cisplatin IC20 combos, synergistic combos for chromothripsis tumors (AID 1671455; in the data active = inhibition above about 83%;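 note: 0% = vehicle DMSO and 100% = high DMSO as cytotoxic control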); conditions: HD-MB03 medulloblastoma cells, stronger effect = higher value
# [9] = growth inhibition, single agents and combos, UWB1.289, cell-based, BGB or cisplatin combos, synergistic combos for chromothripsis tumors (AID 1671456); conditions: UWB1.289 ovarian carcinoma cells, stronger effect = higher value;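 note: cells exposed to compound for four days; 0% = vehicle DMSO and 100% = killing by high DMSO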
# [10] = growth inhibition, single agents and combos, LFS_MB_2R, cell-based, cisplatin combos, synergistic combos for chromothripsis tumors (AID 1671457); conditions: LFS_MB_2R medulloblastoma cells, stronger effect = higher value;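 note: cells exposed to compound for four days before readout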
# [11] = UWB1.289_BRCA1 ovarian cancer growth, cell-based, BGB or cisplatin combinations (AID 1671459); conditions: UWB1.289 BRCA1 ovarian carcinoma, drug combinations, stronger effect = higher value
# [12] = drug combination toxicity in non-malignant astrocytes – cell-based, BGB or cisplatin IC20 combos, cytotoxicity control for chromothriptic childhood tumor combination screen (AID 1671460); conditions: Human astrocytes, viability inhibition, drug combinations, at 0.5 µM, stronger effect = higher value;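 note: cells exposed to compounds for 96 hours before viability readout; 0% = vehicle and 100% = killing control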
# [13] = CRL1545 cell growth, single agent and combined, cisplatin and BGB IC20 combos (AID 1671464); conditions: CRL1545 osteosarcoma cells, stronger effect = higher value;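 note: cells exposed to compound for 96 hours before readout; 0% = vehicle DMSO and 100% = high DMSO killing control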
# [14] = measured here: combination with BGB IC40, at 0.05 µM
# [15] = measured here: combination with cisplatin, at 0.5 µM
# [16] = measured here: combination with cisplatin, at 5 µM
# [17] = measured here: combination with BGB at IC20, at 0.5 µM
# [18] = measured here: combination with cisplatin at IC20, at 0.5 µM
# [19] = measured here: combo with BGB at IC20, at 0.5 µM
# [20] = measured here: combo with cisplatin at IC20, at 0.5 µM
# [21] = measured here: inhibition with BGB combination, at 0.05 µM
# [22] = measured here: inhibition with cisplatin combination, at 0.05 µM
# [23] = BGB combination, concentration series, at 5 µM
# [24] = cisplatin combination, concentration series, at 5 µM
# [25] = measured here: combo with BGB IC20
# [26] = measured here: combo with cisplatin IC20
# [27] = measured here: with BGB IC20 combination, at 0.5 µM
# [28] = measured here: with cisplatin IC20 combination, at 0.5 µM
smiles,measurement,setting,value
CC[C@H](CC[C@@H](C)[C@H]1CC[C@H]2[C@@H]3CC=C4C[C@@H](O)CC[C@]4(C)[C@H]3CC[C@]12C)C(C)C,survival,[1],9.58 (inactive)
same,parasite load remaining,[2],99.6% (inactive)
same,viability,[2],72.8%
same,luciferase signal,[3],32 AU (inactive)
CCOC(=O)N1CCN(/[N+]([O-])=N/Oc2ccc([N+](=O)[O-])cc2[N+](=O)[O-])CC1,outcome,[4],inactive
same,z-score,[5],-0.95 (inactive)
CC(=O)Nc1nc(C)c(-c2ccc(Cl)c(S(=O)(=O)NCCO)c2)s1,inhibition,[6]; at 0.5 µM,1.54% (inactive)
same,inhibition,[6]; [14],-12.3%
same,inhibition,[6]; [15],15.7%
same,inhibition,[6]; [16],14.2%
same,inhibition,[7]; at 0.5 µM,17% (inactive)
same,inhibition,[7]; [17],5.45%
same,inhibition,[7]; [18],52.4%
same,inhibition,[8]; at 0.5 µM,14.3% (inactive)
same,inhibition,[8]; [19],17.8%
same,inhibition,[8]; [20],10.3%
same,inhibition,[9]; at 0.5 µM,10.9% (inactive)
same,inhibition,[9]; [21],10.4%
same,inhibition,[9]; [22],1.8%
same,inhibition,[10]; at 0.5 µM,9.32% (inactive)
same,inhibition,[10]; [15],10.4%
same,inhibition,[10]; [16],43.2%
same,inhibition,[11]; [23],22.7%
same,inhibition,[11]; at 0.5 µM,6.36% (inactive)
same,inhibition,[11]; [24],12.2%
same,inhibition,[12],23.1% (inactive)
same,inhibition,[12]; [25],23.7%
same,inhibition,[12]; [26],25.1%
same,inhibition,[13]; at 0.5 µM,-8.22% (inactive)
same,inhibition,[13]; [27],-13.7%
same,inhibition,[13]; [28],-7.2%
same,inhibition,"[13]; single agent, at 0.05 µM",-0.058%
same,inhibition,"[13]; single agent, at 5 µM",1.73%
O=c1cc(N2CCOCC2)oc2c(-c3cccc4c3sc3ccccc34)cccc12,inhibition,[6]; at 0.5 µM,-39.7% (inactive)
same,inhibition,[6]; [14],-46.9%
same,inhibition,[6]; [15],-75.1%
same,inhibition,[6]; [16],-3.55%
same,inhibition,[7]; at 0.5 µM,-62.4% (inactive)
same,inhibition,[7]; [17],-46.6%
same,inhibition,[7]; [18],-92%
same,inhibition,[8]; at 0.5 µM,0.79% (inactive)
same,inhibition,[8]; [19],-1.46%
same,inhibition,[8]; [20],11.5%
same,inhibition,[9]; at 0.5 µM,-12.2% (inactive)
same,inhibition,[9]; [21],-24%
same,inhibition,[9]; [22],-24.1%
same,inhibition,[10]; at 0.5 µM,-22.4% (inactive)
same,inhibition,[10]; [15],-18.6%
same,inhibition,[10]; [16],-3.32%
same,inhibition,[11]; [23],44.6%
same,inhibition,[11]; at 0.5 µM,-11.7% (inactive)
same,inhibition,[11]; [24],12.1%
same,inhibition,[12],9.11% (inactive)
same,inhibition,[12]; [25],7.86%
same,inhibition,[12]; [26],13%
same,inhibition,[13]; at 0.5 µM,17.1% (inactive)
same,inhibition,[13]; [27],-25.4%
same,inhibition,[13]; [28],37.3%
same,inhibition,"[13]; single agent, at 0.05 µM",-18.4%
same,inhibition,"[13]; single agent, at 5 µM",-71.2%
Nc1ccc(-c2ccc3ncc4ccc(=O)n(-c5cccc(C(F)(F)F)c5)c4c3c2)cn1,inhibition,[6]; at 0.5 µM,-12.4% (inactive)
same,inhibition,[6]; [14],-33.9%
same,inhibition,[6]; [15],-17%
same,inhibition,[6]; [16],48.5%
same,inhibition,[7]; at 0.5 µM,47.4% (inactive)
same,inhibition,[7]; [17],49.5%
same,inhibition,[7]; [18],49.4%
same,inhibition,[8]; at 0.5 µM,39.9% (inactive)
same,inhibition,[8]; [19],13.5%
same,inhibition,[8]; [20],69.9%
same,inhibition,[9]; at 0.5 µM,49.8% (inactive)
same,inhibition,[9]; [21],-0.684%
same,inhibition,[9]; [22],1.16%
same,inhibition,[10]; at 0.5 µM,2.91% (inactive)
same,inhibition,[10]; [15],17.6%
same,inhibition,[10]; [16],76.8%
same,inhibition,[11]; [23],98.8%
same,inhibition,[11]; at 0.5 µM,52.1% (inactive)
same,inhibition,[11]; [24],104%
same,inhibition,[12],76.8% (inactive)
same,inhibition,[12]; [25],71%
same,inhibition,[12]; [26],77.3%
same,inhibition,[13]; at 0.5 µM,79.5% (inactive)
same,inhibition,[13]; [27],69.2%
same,inhibition,[13]; [28],84.4%
same,inhibition,"[13]; single agent, at 0.05 µM",-3.59%
same,inhibition,"[13]; single agent, at 5 µM",98.4%
